“And” between values parts separate entries of the source, which are not always exact repeats. Equal entries are not always repeated. A structure can be active in one record and inactive in another. The source made the active and inactive calls. The calls were made as follows: active = hit-call score of the fitted dose curve at least 0.9, where 1 is the maximum; inactive = score below 0.9.

Read-out in assay [1]: Interleukin-1 alpha (IL1a), IL1A (gene 3552)
Kind of assay: BSK_KF3CT_IL1a: BioMAP Diversity Plus: KF3CT Assay for Interleukin-1 alpha (IL1a) Biomarker Activity (AID 2283070). Conditions: primary human keratinocytes with fibroblasts; actives raise or lower the signal. The method, boiled down: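 Chemicals were dosed onto co-cultured human keratinocytes and foreskin fibroblasts, IL-1a was quantified by ELISA at 24 h, and activity was fitted in both directions relative to DMSO controls.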

Read-out in assay [2]: TIMP metallopeptidase inhibitor 2 (TIMP2), TIMP2 (gene 7077)
Kind of assay: BSK_KF3CT_TIMP2: BioMAP Diversity Plus: KF3CT Assay for TIMP metallopeptidase inhibitor 2 (TIMP2) Biomarker Activity (AID 2283071). The conditions noted are these: primary human keratinocytes with fibroblasts; actives raise or lower the signal. Summed up:
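Cells: human keratinocytes co-cultured with foreskin fibroblasts. Treat with chemical, 24 h. Measure TIMP-2 by ELISA; fit curves bidirectionally vs DMSO baseline.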

Read-out in assay [3]: Transforming growth factor beta 1 (TGFb1), TGFB1 (gene 7040)
Kind of assay: BSK_KF3CT_TGFb1: BioMAP Diversity Plus: KF3CT Assay for Transforming growth factor beta 1 (TGFb1) Biomarker Activity (AID 2283072). Conditions: primary human keratinocytes with fibroblasts; actives raise or lower the signal. The method, boiled down: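 Primary human skin cells (keratinocytes, foreskin fibroblasts) were co-cultured, exposed to test chemical and sampled at 24 h. TGF-b1 levels were measured by ELISA and fitted bidirectionally relative to DMSO.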

Read-out in assay [4]: C-C motif chemokine 2 (Homo sapiens) (UniProt P13500)
Kind of assay: BSK_KF3CT_MCP1: BioMAP Diversity Plus: KF3CT Assay for Monocyte Chemoattractant Protein 1 (MCP1/CCL2) Biomarker Activity (AID 2283073). Conditions: primary human keratinocytes with fibroblasts; actives raise or lower the signal. Summed up: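 ELISA readout of MCP-1 after 24 h chemical dosing of a human skin primary co-culture of keratinocytes and foreskin fibroblasts. Activity was fitted in both directions against DMSO.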

Read-out in assay [5]: Matrix Metallopeptidase 9 (MMP9), MMP9 (gene 4318)
Kind of assay: BSK_KF3CT_MMP9: BioMAP Diversity Plus: KF3CT Assay for Matrix Metallopeptidase 9 (MMP9) Biomarker Activity (AID 2283074).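 As to AC50: MMP9 protein level quantified by ELISA in the co-culture.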 The conditions noted are these: primary human keratinocytes with fibroblasts; actives raise or lower the signal. Summed up: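 Human keratinocyte/foreskin fibroblast co-culture; compound added; 24 h; MMP-9 by ELISA; bidirectional fit vs DMSO baseline.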

Read-out in assay [6]: CD40, CD40 (gene 958)
The experiment in a line: BSK_LPS_CD40: BioMAP Diversity Plus: LPS Assay for CD40 Biomarker Activity (AID 2283076). The conditions noted are these: primary human HUVEC with PBMC; actives raise or lower the signal. Summed up:
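Cells were dosed, incubated 24 h, then assayed for CD40 by ELISA. Gain or loss of signal was analysed relative to DMSO controls. The culture paired human umbilical vein endothelium with peripheral blood mononuclear cells.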

Read-out in assay [7]: E-selectin (Homo sapiens) (UniProt P16581)
Kind of assay: BSK_LPS_Eselectin: BioMAP Diversity Plus: LPS Assay for Eselectin Biomarker Activity (AID 2283077). Conditions: primary human HUVEC with PBMC; actives raise or lower the signal. Summed up:
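Primary human vascular co-culture (endothelium plus PBMC) was dosed with chemical, then E-selectin quantified by ELISA at 24 h. Endpoint values derive from bidirectional curve fitting relative to DMSO.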

Read-out in assay [8]: Interleukin-8 (IL8), CXCL8 (gene 3576)
The experiment in a line: BSK_LPS_IL8: BioMAP Diversity Plus: LPS Assay for Interleukin-8 (IL8) Biomarker Activity (AID 2283078). The conditions noted are these: primary human HUVEC with PBMC; actives raise or lower the signal. Summed up:
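Readout is IL-8 by ELISA, taken 24 h after compounds were added to LPS-stimulated endothelial/PBMC co-cultures. Both increases and decreases relative to DMSO control were scored through bidirectional fitting.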

Assay [9] can be described thus: BSK_LPS_SRB: Viability Assessment in the BioMAP Diversity Plus: LPS Assay (AID 2283079).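 Also: total protein by sulforhodamine B absorbance as a cytotoxicity measure; measured one day after compound addition; fitted in both directions against DMSO so loss or gain of signal counts.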 The conditions noted are these: primary human HUVEC with PBMC. Summed up:
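Readout is SRB absorbance at 560 nm (0.1% stain, TCA-fixed parallel cultures) as a total-protein cytotoxicity measure. Cells: primary human umbilical vein endothelium plus peripheral blood mononuclear cells, 24 h after chemical exposure; DMSO served as baseline.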

Read-out in assay [10]: Interleukin-1 alpha (IL1a), IL1A (gene 3552)
Kind of assay: BSK_LPS_IL1a: BioMAP Diversity Plus: LPS Assay for Interleukin-1 alpha (IL1a) Biomarker Activity (AID 2283080). The conditions noted are these: primary human HUVEC with PBMC; actives raise or lower the signal. The method, boiled down: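 ELISA read-out of IL-1 alpha from a human primary vascular co-culture (endothelium plus PBMC) under LPS, sampled 24 hours post-dosing. Activity was fitted in both directions relative to DMSO controls.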

Read-out in assay [11]: Monocyte Chemoattractant Protein-1 (MCP1), CCL2 (gene 6347)
The experiment in a line: BSK_LPS_MCP1: BioMAP Diversity Plus: LPS Assay for Monocyte Chemoattractant Protein-1 (MCP1) Biomarker Activity (AID 2283081). Conditions: primary human HUVEC with PBMC; actives raise or lower the signal. The method, boiled down:
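Human endothelial–PBMC co-cultures were dosed with chemical, then LPS-driven MCP-1 levels were quantified by ELISA at 24 h. Activity in either direction was fitted versus DMSO negative control.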

A short description of assay [12]: BSK_LPS_PGE2: BioMAP Diversity Plus: LPS Assay for Prostaglandin E2 (PGE2) Biomarker Activity (AID 2283082). Conditions: primary human HUVEC with PBMC; actives raise or lower the signal. Summed up:
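LPS-activated HUVEC/PBMC co-culture; cmpd dosed, 24 h; PGE2 by ELISA; bidirectional fit vs DMSO; SRB (0.1%, TCA-fixed, 560 nm) in parallel plates for overt cytotox.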

Read-out in assay [13]: Macrophage colony-stimulating factor (MCSF), CSF1 (gene 1435)
Kind of assay: BSK_LPS_MCSF: BioMAP Diversity Plus: LPS Assay for Macrophage colony-stimulating factor (MCSF) Biomarker Activity (AID 2283083). Conditions: primary human HUVEC with PBMC; actives raise or lower the signal. The method, boiled down:
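ELISA readout of M-CSF after 24 h compound exposure in a human endothelial/PBMC co-culture. Activity, in either direction, is fitted relative to DMSO vehicle.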

Read-out in assay [14]: Tissue Factor, F3 (gene 2152)
Kind of assay: BSK_LPS_TissueFactor: BioMAP Diversity Plus: LPS Assay for Tissue Factor Biomarker Activity (AID 2283084). Conditions: primary human HUVEC with PBMC; actives raise or lower the signal. The method, boiled down: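 ELISA signal for cell-surface Tissue Factor (CD142) was read 24 h after compound dosing of an LPS-stimulated human endothelial–PBMC primary co-culture. Gain or loss of signal was scored relative to DMSO.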

Read-out in assay [15]: Tumor necrosis factor (Homo sapiens) (UniProt P01375)
Kind of assay: BSK_LPS_TNFa: BioMAP Diversity Plus: LPS Assay for Tumour Necrosis Factor alpha (TNFa) Biomarker Activity (AID 2283085). The conditions noted are these: primary human HUVEC with PBMC; actives raise or lower the signal. Summed up:
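Read-out is ELISA of TNFa in primary human endothelial cell–PBMC co-cultures at 24 h after compound. Activity in either direction was fitted against DMSO.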

Read-out in assay [16]: Vascular cell adhesion molecule 1 (VCAM1), VCAM1 (gene 7412)
The experiment in a line: BSK_LPS_VCAM1: BioMAP Diversity Plus: LPS Assay for Vascular cell adhesion molecule 1 (VCAM1) Biomarker Activity (AID 2283086). The conditions noted are these: primary human HUVEC with PBMC; actives raise or lower the signal. Summed up:
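HUVEC + PBMC co-culture, LPS system; compound 24 h; VCAM-1 by ELISA; bidirectional fit vs DMSO control; parallel SRB (0.1%, TCA-fixed, 560 nm) for cytotoxicity.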

Read-out in assay [17]: CD38, CD38 (gene 952)
Kind of assay: BSK_SAg_CD38: BioMAP Diversity Plus: SAg Assay for CD38 Biomarker Activity (AID 2283087). The conditions noted are these: primary human HUVEC with PBMC; actives raise or lower the signal. Summed up: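 Human HUVEC plus PBMC co-culture stimulated with superantigen; CD38 measured by ELISA 24 h after chemical dosing. Fluorescence read-out, bidirectional fit against DMSO; cytotoxicity tracked in parallel by SRB and Alamar Blue.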

Read-out in assay [18]: CD40, CD40 (gene 958)
Kind of assay: BSK_SAg_CD40: BioMAP Diversity Plus: SAg Assay for CD40 Biomarker Activity (AID 2283088). Conditions: primary human HUVEC with PBMC; actives raise or lower the signal. Summed up:
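Compounds were dosed onto a human primary endothelial–PBMC co-culture, and after 24 h CD40 was quantified by ELISA using a fluorescence signal. Activity in either direction was fitted relative to DMSO.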

Read-out in assay [19]: CD69, CD69 (gene 969)
The experiment in a line: BSK_SAg_CD69: BioMAP Diversity Plus: SAg Assay for CD69 Biomarker Activity (AID 2283089). The conditions noted are these: primary human HUVEC with PBMC; actives raise or lower the signal. Summed up:
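Endothelial/PBMC co-culture; chemical added; 24 h incubation; CD69 ELISA with fluorescence detection; bidirectional fit vs DMSO.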

Read-out in assay [20]: urokinase plasminogen activator (uPA), PLAU (gene 5328)
Kind of assay: BSK_KF3CT_uPA: BioMAP Diversity Plus: KF3CT Assay for urokinase plasminogen activator (uPA) Biomarker Activity (AID 2283075). Conditions: primary human keratinocytes with fibroblasts; actives raise or lower the signal. Summed up: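 ELISA readout of uPA, analyzed for signal gain or loss relative to DMSO, from a human primary keratinocyte–foreskin fibroblast co-culture measured 24 h after chemical treatment.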

Chain of Tumor necrosis factor (Homo sapiens) (P01375 whole entry, looked up): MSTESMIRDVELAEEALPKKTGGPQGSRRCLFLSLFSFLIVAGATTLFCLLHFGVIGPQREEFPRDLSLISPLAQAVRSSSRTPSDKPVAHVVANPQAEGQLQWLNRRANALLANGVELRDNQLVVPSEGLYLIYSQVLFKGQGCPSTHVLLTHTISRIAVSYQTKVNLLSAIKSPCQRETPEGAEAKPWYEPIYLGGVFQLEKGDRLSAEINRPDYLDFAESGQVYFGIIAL
Chain of E-selectin (Homo sapiens) (P16581 whole entry, looked up): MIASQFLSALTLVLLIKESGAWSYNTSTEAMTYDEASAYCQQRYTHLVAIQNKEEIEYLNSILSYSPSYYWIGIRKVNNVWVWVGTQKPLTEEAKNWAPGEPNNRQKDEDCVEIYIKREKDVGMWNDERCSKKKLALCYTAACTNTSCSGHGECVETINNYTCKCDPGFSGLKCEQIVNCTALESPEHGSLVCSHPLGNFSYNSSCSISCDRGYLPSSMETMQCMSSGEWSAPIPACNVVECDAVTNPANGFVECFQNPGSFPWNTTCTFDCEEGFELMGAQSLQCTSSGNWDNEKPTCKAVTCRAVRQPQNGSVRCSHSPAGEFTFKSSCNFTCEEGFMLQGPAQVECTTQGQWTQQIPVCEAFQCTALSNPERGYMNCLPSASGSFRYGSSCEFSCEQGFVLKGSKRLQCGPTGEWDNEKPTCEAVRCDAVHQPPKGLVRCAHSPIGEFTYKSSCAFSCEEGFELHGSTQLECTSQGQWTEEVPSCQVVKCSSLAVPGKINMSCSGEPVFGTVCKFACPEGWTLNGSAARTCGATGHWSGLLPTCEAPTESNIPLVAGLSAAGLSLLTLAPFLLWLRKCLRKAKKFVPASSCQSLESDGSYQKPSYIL

Take `Nc1cc([N+](=O)[O-])cc(Cl)c1O`: the result in assay [1], in assay [2], in assay [3], in assay [4], in [5] and in [6] was inactive. The outcome in assay [7], in [8], in assay [9], in [10], in assay [11] and in assay [12] was inactive. Besides, the result in assay [13], in [14], in assay [15], in assay [16], in assay [17] and in [18] was inactive. The outcome in [19] was inactive.

As for `O=C=NCc1cccc(CN=C=O)c1`, the outcome in [1], in assay [2], in assay [3], in [4], in assay [5] and in assay [20] was inactive. Moreover, the outcome in [6], in assay [7], in assay [8], in assay [9], in assay [10] and in assay [11] was inactive. The result in assay [12], in assay [13], in [14], in assay [15], in assay [16] and in [17] was inactive. The outcome in assay [18] and in assay [19] was inactive.

Consider `O=C(O)C(F)(F)C(F)(F)C(F)(F)OC(F)(C(F)(F)F)C(F)(F)F`, for which the outcome in assay [1], in assay [2], in assay [4], in assay [5], in [20] and in [6] was inactive. Moreover, the outcome in [7], in assay [9], in assay [10], in assay [11], in [12] and in assay [13] was inactive. Further, the outcome in assay [14], in [15], in assay [16], in assay [17], in assay [18] and in assay [19] was inactive. For the same molecule, the AC50 in assay [5] was 24.7 µM (active); in [8], 7.64 µM (active) and 9.75 µM (active).

As a reminder, the AC50 is the concentration at which the activity in the assay is half-maximal.
